Results on 40 molecules are retold here after PubChem BioAssay (NCI).

Compounds without any hit were thinned out: in the full panel of roughly 83,000, 20% have a hit.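 For each line, cells grew in 96-well plates with the test compound present at a single concentration for 48 hours.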 Unmarked numbers belong to inactive results. Calls of active or inactive are those of the source.

This assay deals with RPMI-8226 leukemia. Nature of the assay: NCI-60 one-dose screen, 48 h (100 = growth as untreated, 0 = no growth, -100 = all killed). The settings on record: 10 µM unless noted. The protocol:
Growth inhibition of the RPMI-8226 human tumor cell line is measured as a screen for anti-cancer activity. Cells are grown in 96 well plates and exposed to the test compound for 48 hours. Compounds are tested at a single concentration, which is 10^-5 M for most compounds. The reported endpoint is percent growth (GI% or GIPRCNT), where numbers from 0 - 100% represent growth inhibition, and numbers from -100% - 0 represent cell death. For example, a value of 40 represents 60% growth inhibition. A value of 0 means no net growth occurred over the course of the experiment. A value of -40 indicates 40% of cells at the beginning of the experiment died by the end of the experiment. A value of -100 means all cells are dead at the end of the experiment.
NCI-60 Human Tumor Cell Lines Screen was performed using the standard one-dose NCI protocol, which is described in more detail at https://dtp.cancer.gov/discovery_development/nci-60/default.htm.
Compounds with GIPRCNT values below 10 were considered active. Activity score was based on GIPRCNT using the following formula: […]
Score is 0 for GIPRCNT values of 100 or above, 50 for GIPRCNT values of 0, and 100 for GIPRCNT values of -100.
Take `COc1ccc(CN2C(=O)C(Cl)=C(Nc3cccc(C(F)(F)F)c3)C2=O)cc1`: the growth is 42.6%.
For the molecule `CCOC(=O)c1c(-c2ccc(Cl)cc2)c(C#N)c(=O)n(-c2ccccc2CC)c1N`, the growth was 69.3%.
Take `CNc1ccc(NC)c2c1C(=O)c1ccccc1C2=O`: the growth is 90.2%.
With `O=C(Cc1ccc(F)c(F)c1)Nc1cc(C2(C(F)(F)F)CC2)nn1Cc1ccccc1`, the growth is 3.57% (active).
Consider `COc1cc(C2CC(=O)Nc3c2c(C)nn3-c2nc3ccccc3[nH]2)c(OC)c2c1OCO2` (stereo not given), for which the growth was 60.1%.
The figure for `CCC(CO)Nc1nc2ccc(Cl)cc2c2ccccc12` (stereo not given) is 66.6%.
Regarding `NS(=O)(=O)c1ccc(-n2nc(C(=O)N/N=C\c3ccc(F)cc3)cc2-c2ccc(Cl)cc2)cc1`, the growth was 104%.
Turning to `COc1ccc2c(c1)O/C(=C\c1cccc(OCC(=O)Nc3nc(C)c(C)s3)c1)C2=O`, the growth is -59.8% (active).
Consider `NC(=N\N=C/c1cccc([N+](=O)[O-])c1)/C(N)=N\N=C/c1cccc([N+](=O)[O-])c1`, for which the growth is 70.5%.
In the case of `COC(=O)[C@]12CC[C@@H](C)[C@H](C)[C@@H]1C1=CC[C@@H]3[C@@]4(C)C(C=O)=C[C@@](C)(COC(=O)/C=C/c5ccccc5)[C@@H]4[C@H](O)C[C@@]3(C)[C@]1(C)CC2`, the growth is 1.62% (active).
As to `CS(=O)(=O)c1ccc(Nc2nc(N[C@H]3CCCC[C@H]3N)nc3cc[nH]c(=O)c23)cc1`, the growth was 62.9%.
The figure for `CCCCc1ccc(Nc2ccc(Nc3ccc(CCCC)cc3S(=O)(=O)O)c3c2C(=O)c2ccccc2C3=O)c(S(=O)(=O)O)c1` is 52%; for `COc1ccc(-c2nc3c(c(=O)n2C(C)=O)C(c2ccc(Cl)cc2)c2sc4c(Cl)cccc4c2O3)cc1` (stereo not given) it is 2.22% (active).
The figure for `COc1cc2c(cc1-c1c(C)noc1C)ncc1nc(C3CCCCC3)n(C3CCC(OC(F)F)CC3)c12` (stereo not given) is 4.9% (active); for `COc1ccc(C(=O)COc2ccc(/C=C3\Oc4ccccc4C3=O)cc2)cc1` it is 89%.
Take `O=C(c1ccccc1)c1c(/C=C/c2ccc(Cl)cc2)nc2ccccc2c1/C=C/c1cccs1`: the growth is 94.6%.
Then `COc1ccc(C2=Nc3c(N)ncnc3NC(c3ccc4c(c3)OCO4)C2)cc1` (stereo not given), with 61.5%; and `COc1cc(C2CC(c3cc(OC)c(OCCCOc4ccc(-n5c(/C=C/c6ccccc6)nc6ccccc6c5=O)cc4)c(OC)c3)=NO2)cc(OC)c1OC` (stereo not given), with -9.38% (active).
The figure for `CN1CCN(CC(=O)Nc2nc(-c3cccc(NS(=O)(=O)c4cccc5c(N(C)C)cccc45)c3)cs2)CC1` is 24.2%.
With `COc1cccc(-c2nn(-c3ccccc3)cc2-c2ccnc(NCCCNC(=O)c3ccc(F)cc3)c2)c1`, the growth is 38.2%.
On to `O=C(Nc1cccc(C(F)(F)F)c1)Nc1cccc(C(F)(F)F)c1`, for which the growth was -10.5% (active).
Regarding `O=C(N=c1oc2ccccc2cc1-c1cc2ccccc2[nH]1)c1ccc(Cl)cc1`, the growth is 38.5%.
Then `Cc1ccc2[nH]c(=O)c3c(c2c1)OC(N)=C(C#N)C31c2cc(Br)ccc2-c2ccc(Br)cc21`, with 3.77% (active); and `COc1ccc(/C=N\NC(=O)c2cc(-c3ccc(Br)cc3)n(-c3ccc(S(N)(=O)=O)cc3)n2)cc1`, with 61.1%; and `CNC(=O)CCN1CCN(CC/C=C2\c3ccccc3Sc3ccc(Cl)cc32)CC1`, with 70.1%.
The figure for `COc1ccc(OC)c2c1[nH]c(=O)c1c3ncccc3cn21` is 30.1%.
With `COc1cc(N=Nc2ccc(N)cc2)c(OC)cc1N=Nc1ccccc1.[Cl][Zn][Cl]`, the growth was 90.9%.
As to `CNS(=O)(=O)c1n[nH]nc1-c1cc(C(C)(C)C)c(O)c(C(C)(C)C)c1`, the growth was 96.2%.
On to `Cc1ccccc1NC(=O)N/C(N)=N/c1nc(C)c(C)s1`, for which the growth was 6% (active).
The figure for `C=C1C(=O)O[C@H]2[C@H]1CC/C(COC(=O)C(=O)c1c[nH]c3ccc(OC)cc13)=C\CC[C@@]1(C)O[C@@H]21` is -35.6% (active); for `CNC(=O)NCC1OC(n2cnc3c(NC(=O)Nc4ccccc4)ncnc32)C(O[Si](C)(C)C(C)(C)C)C1CC(=O)N(C)OC` (stereo not given) it is -75.4% (active).
For the molecule `COc1cccc(Nc2nccc(Nc3ccc4[nH]ncc4c3)n2)c1`, the growth was -39.6% (active).
Then `COc1ccc(S(=O)(=O)NCCNc2nccc(-c3c(-c4cccc(F)c4)nc4sccn34)n2)cc1`, with 27.8%; and `C[C@H](NC(=O)[C@@H]1CSSC[C@@H](NC(=O)c2nc3ccccc3cc2O)C(=O)NCC(=O)N1C)c1ccccc1`, with 22.6%.
Then `O=C(COc1ccc(/C=C2\Oc3ccccc3C2=O)cc1)c1ccc(Cl)cc1`, with 111%.
The figure for `O=C(Nc1ccccc1-c1nc2ccccc2c(=O)[nH]1)c1cc2ccccc2[nH]1` is 98%; for `Cc1cc(NCc2cc(Nc3ccnc4cc(Cl)ccc34)ccc2F)nc(N2CCN(C)CC2)n1` it is -23.9% (active); for `O=C(O)c1ccc2c(c1)CCC2` it is 99.8%.
With `N#Cc1c(N2CCNCC2)nc2sc3cc(Cl)c(Cl)cc3n2c1=N`, the growth was 80.2%.
Consider `O=c1c2c3c(sc2nc(N/N=C/c2ccc(Br)cc2)n1Cc1ccccc1)CCCC3`, for which the growth is 52%.
